Vaccinia Venus = vaccinia inhibition (Venus reporter); Vaccinia virus Venus reporter expression, fluorescence; Potency, µM (highest dose often 36.5 µM), hits mostly inhibitors; 330,000 compounds, 0.46% hits; calls by dose curve; tested in A549 cells; also: nearly all actives have a fitted effect of over 30% in size
FMDV antiviral = foot and mouth disease virus antiviral activity. FMDV antiviral cell-based qHTS. Potency, µM (doses to about 57.9 µM), actives largely listed as inhibitors. 410,000 compounds, 1.2% hits. AID 1159524; calls by dose curve; tested in HEK293T cells; also: read-out not given here; nearly all actives have a fitted effect of over 45% in size
Sm TGR inh = blocks Schistosoma mansoni thioredoxin glutathione reductase; Q962Y6; purified TGR, DTNB reduction, TNB absorbance 405 nm; Potency, µM (titrated, usually from 114 µM), usual class: inhibitors; 360,000 compounds, 3% hits; AID 485364; also: nearly all actives have a fitted effect of over 60% in size
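First, TGR (20 nM dispensed) and NADPH were mixed with compound. Second, a 15 min room-temperature incubation followed. Third, further NADPH and then DTNB were added to start the reaction. Finally, TNB absorbance was monitored kinetically.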
VACV mCherry inh = vaccinia inhibition (mCherry reporter) | Vaccinia virus mCherry reporter infection, fluorescence | Potency, µM (series often up to 36.5 µM), most hits filed as inhibitors | 310,000 compounds, 0.63% hits; calls by dose curve; tested in A549 cells; also: nearly all actives have a fitted effect of over 35% in size
HCMV inh = blocks human cytomegalovirus replication | 410,000 compounds, 4.5% hits | HFF cells, HCMV-luciferase reporter, 72 h; active compounds read low | activity change, negative = inhibition, % at 57.5 µM; in the data active = activity change below about -60%; inconclusive = no clear call, values can overlap the other calls; inactive = above about -39%
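Screen run at 2 compound doses on HFFs infected with reporter HCMV, MOI 1 PFU/cell. Luciferase activity from cell lysates at 72 h post infection gave inhibition relative to buffer-only and Salinomycin wells.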
HCV inhibitor = inhibitors of hepatitis C virus infection. Huh7.5.1 HCVcc-Cre infection, luciferase reporter, 44 h. Potency, µM (top dose mostly 41.8 µM), usual class: inhibitors. 340,000 compounds, 3.4% hits
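Seed cells (1,000/well) for 4 h; treat with compound and infect with HCVcc-Cre, moi about 0.5. Incubate 44 h, then detect luciferase activity.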
Numbers stand for hits; – = inactive; ? = inconclusive; · = no result shown; [ ] = another dose, or the depositor's remark. Hits are enriched below; roughly 9.3% of the tested compounds scored in any of these assays. Unless noted, calls follow the shape of the dose curve; as a rule, active = well fitted curve in the direction sought with a large enough effect; inconclusive = small, poorly fitted or top-dose-only effect, or another doubt; inactive = no such curve, though single readings can be large; an effect the other way counts as inactive or inconclusive.

SMILES	Vaccinia Venus	FMDV antiviral	Sm TGR inh	VACV mCherry inh	HCMV inh	HCV inhibitor
O=C(C1=C[C@H](c2ccc(C(F)(F)F)cc2)C[C@H](OCc2ccc(CO)cc2)O1)N1CCOCC1	–	–	?	–	–	–
Cc1ccc(-n2ncc(C#N)c2/N=C/N2CCCCCC2)cc1	–	?	–	–	–	10µM
CC(C)C1NC2(C(=O)c3ccccc3C2=O)C2C(=O)N(c3ccc(F)cc3)C(=O)C12 (stereo not given)	·	–	2µM	·	–	–
CCc1ccc2c(c1)CCCN2C(=O)c1ccccc1C(=O)O	·	–	–	·	–	10µM
O=C(Nc1cccc(C(=O)N2CCCC2)c1)C1CCCCC1	?	–	·	–	–	–
CCn1c(Cc2c(C)[nH]c3ccccc23)nnc1SCC(N)=O	–	·	45µM	–	–	–
COc1ccccc1OCCCn1c(=O)sc2ccccc21	·	–	–	·	–	?
CC[C@]12c3[nH]c4ccccc4c3CCN1C(=O)C(CC(=O)NCc1cccc(C(F)(F)F)c1)C[C@@H]2C(=O)N1CCN(C(=O)C2CC2)CC1 (stereo not given in full)	–	–	·	–	–	?
O=C(O)c1cccc(N/N=C/c2sc(N3CCOCC3)nc2-c2ccccc2)c1	–	–	–	–	–	–
Cc1nc(N)sc1C(=O)N/N=C/c1cccnc1	–	–	–	–	–	–
Clc1ccc2c(c1)-c1ccccc1C1=NCCN12	?	?	·	?	-96	·
CC1(OC(=O)CCc2ccccc2)C(=O)C=C2C=C(c3ccc(C#N)cc3)N(C3CCCCC3)C=C2C1=O (stereo not given)	–	–	–	–	–	?
Cc1nc2cc(OC(=O)N(C)Cc3cccc(-c4ccncc4)c3)ccc2s1	–	28.2µM	·	–	·	·
OCc1nc2ccccc2n1Cc1c(F)cccc1Cl	–	–	–	–	–	–
CCOc1ccc(S(=O)(=O)NCCSCc2ccco2)cc1	–	·	?	–	–	–
CCCCN(CC)CCNC(=O)c1cc2c(=O)n(C)c3ccccc3c2s1	–	–	–	?	–	?
CCc1ccc2oc(-c3cc(N)ccc3Cl)nc2c1	–	–	–	–	–	–
Cc1ccc(S(=O)(=O)N(C)c2ccccc2C(=O)N2CCCC2)cc1	·	–	–	·	–	–
Cc1cc2ccccn2c1C(=O)c1ccc(F)cc1	–	–	–	–	–	?
CCOc1ccc(Nc2ncnc3c2nnn3Cc2ccccc2)cc1	·	–	–	·	–	–
Cn1nc(C(=O)Nc2ccccc2N2CCCC2)c2ccccc2c1=O	·	?	–	·	–	11.2µM
O=c1c2ccccc2nc(SCc2cccc(F)c2)n1Cc1ccco1	·	?	–	·	?	?
COc1ccc(-c2ncncc2-c2csc(C)n2)c(O)c1	–	–	–	·	–	–
CCOC(=O)c1ccc(NC(=O)C2CCN(S(=O)(=O)c3c(C)nn(C)c3C)CC2)cc1	–	–	–	–	–	–
O=C(c1ccc(-c2ccc([N+](=O)[O-])cc2)o1)N1CCCCCCC1	·	–	20µM	·	–	?
SMILES	Vaccinia Venus	FMDV antiviral	Sm TGR inh	VACV mCherry inh	HCMV inh	HCV inhibitor
Cc1ccc(C(O)c2ncc(-c3ccc(Cl)cc3)[nH]2)c(C)c1 (stereo not given)	–	–	·	–	?	·
Cc1cc(NC(=O)Cn2nc(C)c([N+](=O)[O-])c2C)no1	·	–	–	·	–	–
COCCCn1c(=O)c2sccc2n(Cc2cccc(C)c2)c1=O	·	–	–	·	–	–
COc1ccc(/C=N/NC(=O)c2cccc(C(=O)N/N=C/c3ccc(OC)cc3)n2)cc1	·	–	–	·	–	–
CC(C)(C)c1ccc2c(c1)OC(C(=O)N/N=C\c1ccc[nH]1)CO2 (stereo not given)	·	?	–	·	–	1µM
O=C(C1CCC(CNc2nc(=S)[nH]c3ccccc23)CC1)N1CCN(c2ccccn2)CC1 (stereo not given)	–	?	–	–	-107	·
O=C(COC(=O)C1CC1)Nc1ccccc1Sc1ccccc1	·	–	–	·	?	–
COC(=O)c1c(NC(=O)C(=O)NCCCN2CCOCC2)sc2c1CCCC2	·	–	–	·	–	22.4µM
O=[N+]([O-])c1ccc(Oc2cccc(F)c2)c2ccncc12	–	?	–	·	–	4µM
COc1cc(CN2CCN(CCc3ccccc3)C(CCO)C2)cc(OC)c1 (stereo not given)	–	–	–	–	–	–
COc1ccc(-c2ccc(/C=C3/C(=N)N4C(C)=CSC4=NC3=O)o2)c([N+](=O)[O-])c1	–	40µM	–	–	–	–
CCNc1nc(NCC)nc(N/N=C/c2ccc(Br)cc2)n1	–	?	–	–	?	11µM
Cc1ccccc1NN=Nc1nc2c([nH]1)c(=O)n(C)c(=O)n2C	–	–	56.2µM	–	–	–
O=C(c1ccccc1F)N1CCN(S(=O)(=O)c2ccc(S(=O)(=O)N3CCCCC3)cc2)CC1	–	·	–	–	–	–
Cc1ccc(N=Nc2ccc3ccccc3c2O)cc1	–	7.94µM	–	–	?	–
Cn1c(C(=O)NCc2cccc(Cl)c2)cc2oc3ccccc3c21	–	–	–	–	-63.6	·
Cc1nnnn1/C(=C\c1ccccc1)C(=O)OCC(=O)Nc1cccc(S(=O)(=O)N(C)C)c1	·	14µM	?	·	-61	10µM
Cc1ccc(C(=O)O/N=C\c2ccc(N3CCCCC3)c([N+](=O)[O-])c2)cc1	–	–	–	·	–	?
O=C(/C=C/c1cccnc1)c1cccc(O)c1	–	–	28µM	–	–	?
CCN(CC)CCCNC(=O)c1cc2c(-c3ccc(Cl)cc3)nn(C)c2s1	?	–	–	–	·	11.2µM
CC(=O)[C@H]1[C@H]([C@H](O)[C@H](O)CO)O[C@](O)(C(=O)O)C[C@@H]1O	–	–	13µM	–	–	–
CCOc1ccc(NC(=O)NCCCn2c(C)nc3cc(C)c(C)cc32)cc1	·	–	–	·	–	?
Cc1cccc2sc(N(CCCN(C)C)C(=O)CCc3ccccc3)nc12	?	–	–	?	-71.6	10µM
COc1ccc(C(c2c(O)nc(SC)n(C)c2=O)c2c(O)nc(SC)n(C)c2=O)cc1O	–	–	13µM	–	–	–
S=C1Nc2ccccc2CS1	–	–	·	–	–	·
SMILES	Vaccinia Venus	FMDV antiviral	Sm TGR inh	VACV mCherry inh	HCMV inh	HCV inhibitor
Cc1ccccc1Cc1c(C)nc2nc(SCC(=O)NCCCN3CCCCC3)nn2c1C	–	–	–	–	·	–
C=CCN(c1ccccc1)S(=O)(=O)c1cccc(C(=O)Nc2nc3ccccc3[nH]2)c1	–	22.4µM	–	–	–	–
Cc1ccc(NC(=O)N(Cc2ccc3c(c2)OCO3)C2CCN(Cc3ccccc3)CC2)cc1Cl	?	–	–	?	-71	·
Cc1cccc(Nc2nc(-c3ccccn3)cs2)n1	·	–	–	·	–	7.1µM
Cc1ccc(NC(=O)N(C2CCCCC2)C(C)c2cccnc2)cc1C (stereo not given)	–	–	–	–	-68.5	–
CC(=O)N1c2ccc(S(=O)(=O)N3CCCCC3)cc2CC1C(=O)Nc1ccc(F)cc1C (stereo not given)	–	–	–	–	-79.3	–
CCN(CC)CCCNC(=O)c1cc(-c2ccc(Cl)c(Cl)c2)on1	?	–	–	–	–	1.4µM
Cc1nn(-c2ccccc2)c(-c2ccccc2)c1C(=O)O	–	–	–	·	-67.1	–
NC(=O)C(C(=O)/C=C/c1ccc(Cl)cc1)=C1SCCS1	·	?	–	·	-100.9	?
COc1cccc(CN(Cc2ccco2)S(=O)(=O)c2ccc(S(=O)(=O)NCc3ccccc3)cc2)c1OC	·	–	–	·	–	11µM
CC(=O)CC(C)(C)n1c[n+](C)nn1	–	·	–	–	–	–

From PubChem
